Drawing on ChEMBL document CHEMBL1201862, “PubChem BioAssay data set” (2004), this text covers Potency for 31 molecules.

Hit rate of the full screen: of about 400,000 compounds, about 2,100 (0.53%) were called active. Another 14% or so got no clear call; they are omitted. The rule behind the calls is not given here. The entries come from a sample that favours actives as a whole.

In the test the target is Ataxin-2 (Homo sapiens) (UniProt Q99700). The experiment in a line: qHTS for Inhibitors of ATXN expression. The test is classed as functional.
Chain of Ataxin-2 (Homo sapiens) (Q99700 whole entry): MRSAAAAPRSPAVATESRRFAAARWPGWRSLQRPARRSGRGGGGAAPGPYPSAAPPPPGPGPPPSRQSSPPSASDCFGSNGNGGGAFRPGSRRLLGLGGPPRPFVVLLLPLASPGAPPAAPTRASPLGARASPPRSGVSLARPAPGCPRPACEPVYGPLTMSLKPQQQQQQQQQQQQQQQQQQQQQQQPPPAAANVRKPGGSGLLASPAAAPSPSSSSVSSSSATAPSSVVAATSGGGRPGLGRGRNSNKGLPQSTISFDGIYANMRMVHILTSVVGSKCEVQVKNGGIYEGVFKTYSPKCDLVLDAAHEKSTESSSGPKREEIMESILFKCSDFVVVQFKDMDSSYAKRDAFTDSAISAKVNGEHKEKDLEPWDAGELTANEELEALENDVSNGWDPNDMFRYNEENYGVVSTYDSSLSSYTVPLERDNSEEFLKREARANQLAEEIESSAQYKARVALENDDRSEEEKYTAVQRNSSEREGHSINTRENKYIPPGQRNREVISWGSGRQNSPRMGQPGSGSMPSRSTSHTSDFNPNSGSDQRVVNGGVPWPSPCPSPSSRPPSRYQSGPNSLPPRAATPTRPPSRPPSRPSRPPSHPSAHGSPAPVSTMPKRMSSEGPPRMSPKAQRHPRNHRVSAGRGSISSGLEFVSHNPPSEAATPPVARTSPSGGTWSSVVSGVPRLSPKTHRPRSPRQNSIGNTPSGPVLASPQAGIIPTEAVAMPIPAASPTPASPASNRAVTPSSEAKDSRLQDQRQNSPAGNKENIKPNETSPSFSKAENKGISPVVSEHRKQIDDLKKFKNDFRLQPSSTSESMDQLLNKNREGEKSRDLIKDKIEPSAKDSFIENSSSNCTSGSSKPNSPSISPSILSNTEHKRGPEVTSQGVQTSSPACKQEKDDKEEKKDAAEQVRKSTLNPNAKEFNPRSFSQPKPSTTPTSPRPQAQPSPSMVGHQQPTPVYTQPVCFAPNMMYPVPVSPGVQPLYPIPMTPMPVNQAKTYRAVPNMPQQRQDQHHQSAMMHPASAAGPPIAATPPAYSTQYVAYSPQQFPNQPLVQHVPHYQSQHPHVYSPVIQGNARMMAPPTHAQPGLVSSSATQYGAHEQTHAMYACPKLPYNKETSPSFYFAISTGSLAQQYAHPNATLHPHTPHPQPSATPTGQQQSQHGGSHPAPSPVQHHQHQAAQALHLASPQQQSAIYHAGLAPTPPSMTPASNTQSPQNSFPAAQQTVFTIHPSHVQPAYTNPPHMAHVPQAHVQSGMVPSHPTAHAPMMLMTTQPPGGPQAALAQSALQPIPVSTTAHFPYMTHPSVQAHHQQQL
On to `COc1ccccc1N1C(=O)C2C(C(=O)c3ccccc3)=NN(c3ccccc3OC)C2C1=O` (stereo unspecified), for which the Potency result is “inactive”. As for `CCOc1ccc(-c2cnc3ccccc3n2)cc1`, the Potency result is “inactive”. Regarding `CCCCCn1c(-c2cccc(C)c2)nc2ccccc21`, the Potency was 35.5 µM (active). For `Cc1ccc(C2C=C(c3ccc(F)cc3)Nc3nc(CCCO)nn32)cc1` (stereo unspecified) the value was “inactive”; for `CC1CCN(S(=O)(=O)c2ccc3nc(Nc4cccc(F)c4)ccc3c2)CC1`, 35.5 µM (active). `COc1ccc(/C=N/NC(=O)CCn2nnc3ccccc32)cc1`: the Potency entry was “inactive”. To `CCc1cccc(C)c1NC(=O)CNCc1ccccc1` belongs “inactive”. As to `C=CC(=O)/N=c1\sc2ccccc2n1-c1ccccc1`, the Potency was 37.7 µM (active). For `FC(F)(F)c1cc(CO[C@@H]2CCCN[C@@H]2c2ccccc2)cc(C(F)(F)F)c1` the value was 35.5 µM (active); for `CCCCCOc1ccc(CSC2=NCCN2)cc1[N+](=O)[O-]`, 35.5 µM (active); for `Cc1n[nH]c(-c2cccnc2)c1N=NN(C)C`, 23.8 µM (active). To `Cc1ccc(-n2c(C)cc(/C=N/NC(=O)Cn3c4ccccc4c(=O)c4ccccc43)c2C)cc1` belongs “inactive”. To `CCN(CC)CCN1C2=C(C(=O)CC(C)(C)C2)C(c2cccc(F)c2)C2=C1CC(C)(C)CC2=O` belongs “inactive”; to `CN(C(=O)COC(=O)/C=C/c1ccc2ccccc2n1)C1CCS(=O)(=O)C1` (stereo unspecified), “inactive”.

Turning to `Cc1nc2c(OCc3ccc(Cl)cc3Cl)cccn2c1N(C)Cc1cccs1`, the Potency was 8.91 µM (active). To `CCOc1ccc2nc(N3CCC(C(=O)N4CCN(c5ncccn5)CC4)CC3)sc2c1` belongs “inactive”; to `Cc1ccccc1Nc1cccc2nonc12`, “inactive”; to `Cc1ccc(S(=O)(=O)/N=c2\ccc(Cl)cn2C(F)F)cc1`, “inactive”. To `CC(=O)/N=c1\c(C#N)cc2c(=O)n3cccc(C)c3nc2n1CCCOC(C)C` belongs “inactive”.

In the case of `CCOC(=O)c1ccc(NC(=O)CC2C(=O)N(c3ccccc3)C(=O)N2Cc2ccc(C)cc2)cc1` (stereo unspecified), the Potency is 22.4 µM (active). To `Cc1nnc(SCc2cccc3ccccc23)s1` belongs “inactive”. For `CCCCN(C)Cc1cc(=O)oc2cc3c(cc12)CCCC3` the value was “inactive”; for `COc1cccc(CNC(=O)CCCc2nnc3n(C)c(=O)c4sccc4n23)c1`, “inactive”. To `C=C(C(=O)c1ccccc1)C(c1ccccc1)C(C)C(=O)c1ccccc1` (stereo unspecified) belongs 31.6 µM (active).

`O=C(/C=C/c1cn(CC(O)CN2CCCCCC2)c2ccccc12)c1ccc(Br)cc1` (stereo unspecified): the Potency entry was “inactive”. To `COc1cc(CN2CCC3(CCC(CNC(=O)c4ccccc4)O3)CC2)cc(OC)c1` (stereo unspecified) belongs 11.2 µM (active); to `COc1ccc(OC(C)C(=O)N(C)Cc2nc(-c3ccccc3)no2)cc1` (stereo unspecified), “inactive”; to `COc1ccc(NC(=O)CSc2nc3ccsc3c(=O)n2Cc2ccccn2)c(OC)c1`, “inactive”.

`CC1CCN(CCN=C(S)Nc2ccc(Cl)cc2)CC1`: the Potency result is “inactive”. Turning to `CCC(=O)NC1=C(Cl)C(=O)C(NC(=O)CC)=C(Cl)C1=O`, the Potency is 5.01 µM (active). For `N=c1c(C(=O)NCC2CCCO2)cc2c(=O)n3ccccc3nc2n1Cc1ccc(Cl)cc1` (stereo unspecified) the value was “inactive”.
